Inconclusive results are not listed. Active and inactive are the calls of the source. Calls follow the shape of the dose curve; as a rule, active = well fitted curve in the direction sought with a large enough effect in the repeat runs; inconclusive = weak or mixed curves; inactive = no such curve, though single readings can be large; an effect the other way counts as inactive or inconclusive.
Assays:
[1] = qHTS RealTime-Glo MT Cell Viability Assay in HepG2 cells - 40 hour (AID 1224870); also: nearly all actives have a fitted effect of over 50% in size
Summary of the method: (§1)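 HepG2 cells mixed with RealTime-Glo MT reagents (NanoLuc plus cell-permeant prosubstrate) were seeded at 600 cells/well, incubated 5 h at 37 C/5% CO2, then pinned with compounds in DMSO; nonlytic luminescence tracked viability during 40 h treatment.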

[2] = A CellTox Green Cytotoxicity Assay to monitor cytotoxicity in HEK293 cells - 40 hour (AID 1224871); also: nearly all actives have a fitted effect of over 45% in size
Summary of the method: (§2)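 Tox21 screen in HEK293: membrane-impermeant cyanine dye fluoresces on binding dead-cell DNA; compound pinned 5 h post-seeding, plates held at 37 C, signal read repeatedly through 40 h.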

[3] = qHTS RealTime-Glo MT Cell Viability Assay in HEK293 cells - 16 hour (AID 1224872); also: top concentration of the series differs between compounds; nearly all actives have a fitted effect of over 50% in size
Summary of the method: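 Assay medium contained NanoLuc luciferase plus cell-permeant prosubstrate, added with HEK293 cells at 600 cells/well. After 5 h at 37 C/5% CO2 compounds were added; plates stayed at 37 C for 40 h with serial luminescence reads.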

[4] = qHTS RealTime-Glo MT Cell Viability Assay in HepG2 cells - 8 hour (AID 1224873); also: nearly all actives have a fitted effect of over 55% in size
Summary of the method: as §1

[5] = qHTS RealTime-Glo MT Cell Viability Assay in HEK293 cells - 40 hour (AID 1224874); conditions: RealTime-Glo luminescence; max response: active compounds read low; also: nearly all actives have a fitted effect of over 50% in size
Summary of the method: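 HEK293 + NanoLuc + prosubstrate, 600 cells/well; 5 h, 37 C/5% CO2; compound 23 nL in DMSO by pintool; 37 C; luminescence read at 0, 8, 16, 24, 32 and 40 h time points.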

[6] = A CellTox Green Cytotoxicity Assay to monitor cytotoxicity in HEK293 cells - 24 hour (AID 1224875); also: series mostly up to about 77 µM; nearly all actives have a fitted effect of over 45% in size
Summary of the method: as §2

[7] = A CellTox Green Cytotoxicity Assay to monitor cytotoxicity in HepG2 cells - 16 hour (AID 1224876); also: nearly all actives have a fitted effect of over 45% in size
Summary of the method: (§3)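 Measurements at 0, 8, 16, 24, 32 and 40 h of treatment captured CellTox Green fluorescence in HepG2 cells that had been co-plated with reagent and preincubated 5 h at 37 C/5% CO2.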

[8] = qHTS RealTime-Glo MT Cell Viability Assay in HepG2 cells - 32 hour (AID 1224877); also: nearly all actives have a fitted effect of over 55% in size
Summary of the method: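 qHTS, HepG2, 600 cells/well, RealTime-Glo (NanoLuc + prosubstrate) added with cells; 5 h preincubation; DMSO compound addition; 37 C; luminescence at 0/8/16/24/32/40 h.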

[9] = A CellTox Green Cytotoxicity Assay to monitor cytotoxicity in HepG2 cells - 24 hour (AID 1224878); also: nearly all actives have a fitted effect of over 45% in size
Summary of the method: as §3

[10] = A CellTox Green Cytotoxicity Assay to monitor cytotoxicity in HepG2 cells - 40 hour (AID 1224879); also: nearly all actives have a fitted effect of over 40% in size
Summary of the method: as §3
% is scaled to controls: 0 for no effect and ±100 for the full control effect.

CCCCCCCCC=O
inactive: Potency [1] | Potency [2] | Potency [3] | outcome [4] | max response [5] -0.417% | Potency [6]

c1ccc2cnncc2c1
inactive: Potency [1] | Potency [2] | Potency [3] | outcome [4] | max response [5] 12.8% | Potency [6] | Potency [7] | Potency [8] | Potency [9] | Potency [10]

CCCCN(CCO)CCO
inactive: Potency [1] | Potency [2] | Potency [3] | outcome [4] | max response [5] 19% | Potency [6] | Potency [7] | Potency [8] | Potency [9] | Potency [10]

O=C(O)/C=C/c1ccc(/C=C/C(=O)O)cc1
inactive: Potency [1] | Potency [2] | Potency [3] | outcome [4] | max response [5] 3.8% | Potency [6] | Potency [7] | Potency [8] | Potency [9] | Potency [10]

CCCCCCCCN(C)CCCCCCCC
inactive: Potency [1] | Potency [2] | Potency [3] | outcome [4] | max response [5] 4.39% | Potency [6] | Potency [7]

COc1cc(C(=O)N2CCOCC2)cc(OC)c1OC
inactive: Potency [1] | Potency [2] | Potency [3] | outcome [4] | max response [5] 11.2% | Potency [6] | Potency [7] | Potency [8] | Potency [9]

CCCCC1CCCCC(=O)O1 (stereo not drawn)
inactive: Potency [1] | Potency [2] | Potency [3] | outcome [4] | max response [5] 13.6% | Potency [6] | Potency [7] | Potency [8] | Potency [9] | Potency [10]

O=[N+]([O-])c1ccc(CCO)cc1
inactive: Potency [1] | Potency [2] | Potency [3] | outcome [4] | max response [5] -7.45% | Potency [6] | Potency [7] | Potency [8]

CCC(C)OC(=O)N1CCCCC1CCO (stereo not drawn)
inactive: Potency [1] | Potency [2] | Potency [3] | outcome [4] | max response [5] -15.9% | Potency [6] | Potency [7] | Potency [8] | Potency [9] | Potency [10]

CCCC=O
inactive: Potency [1] | Potency [2] | Potency [3] | outcome [4] | max response [5] 6.1% | Potency [6] | Potency [7] | Potency [8]

CC(C)=CC(=O)O
inactive: Potency [1] | Potency [2] | Potency [3] | outcome [4] | max response [5] 10.8% | Potency [6] | Potency [7] | Potency [8] | Potency [9]

CCC(=O)/C=C/c1ccc(OC)cc1
inactive: Potency [1] | Potency [2] | Potency [3] | outcome [4] | max response [5] -0.0895% | Potency [6] | Potency [7] | Potency [8] | Potency [9] | Potency [10]

CC(C)COC(=O)C(C)C
inactive: Potency [1] | Potency [2] | Potency [3] | outcome [4] | max response [5] 3.76% | Potency [6] | Potency [7] | Potency [8] | Potency [9] | Potency [10]

N#CC1(O)CCCCC1
inactive: Potency [1] | Potency [2] | Potency [3] | outcome [4] | max response [5] -16.1% | Potency [6] | Potency [7] | Potency [8] | Potency [9] | Potency [10]

C=CCOCC(O)CS(=O)(=O)O (stereo not drawn)
inactive: Potency [1] | Potency [2] | Potency [3] | outcome [4] | max response [5] -7.7% | Potency [6] | Potency [7] | Potency [8] | Potency [9] | Potency [10]

O=C1C(CCS(=O)c2ccccc2)C(=O)N(c2ccccc2)N1c1ccccc1 (stereo not drawn)
inactive: Potency [1] | Potency [2] | Potency [3] | outcome [4] | max response [5] 1.04% | Potency [6] | Potency [7] | Potency [8] | Potency [9] | Potency [10]

FC(F)(F)C(F)(F)C(F)(F)C(F)(F)C(F)(F)C(F)(F)C(F)(F)C(F)(F)C(F)(F)C(F)(F)F
inactive: activity change, negative = cytotoxic [1] -1.18% [at 6.97 µM] | cytotoxicity increase [2] -18% [at 6.97 µM] | activity change, negative = cytotoxicity [3] -4.72% [at 6.97 µM] | viability change, negative = cytotoxic [4] 3.63% [at 6.97 µM] | max response [5] -1.44% | activity change [6] -7.77% [at 6.97 µM, active compounds read high] | cytotoxicity increase [7] 1.39% [at 6.97 µM] | activity change, negative = cytotoxic [8] -2.37% [at 6.97 µM] | cytotoxicity [9] 4.69% [at 6.97 µM] | cytotoxicity increase [10] 1.66% [at 6.97 µM]

NCCN1CCNC1=O
inactive: Potency [1] | Potency [2] | Potency [3] | outcome [4] | max response [5] 0.993% | Potency [6] | Potency [7] | Potency [8] | Potency [9]

CC/C=C\C#N
inactive: Potency [1] | Potency [2] | Potency [3] | outcome [4] | max response [5] 20.1% | Potency [6] | Potency [7] | Potency [8] | Potency [9]

Cc1nc(-c2ccc(OCC(C)C)c(C#N)c2)sc1C(=O)O
inactive: Potency [1] | Potency [2] | Potency [3] | outcome [4] | max response [5] -0.381% | Potency [6] | Potency [7] | Potency [8] | Potency [9]

CC1=CCC2C(C1)C2(C)C (stereo not drawn)
inactive: Potency [1] | Potency [2] | Potency [3] | outcome [4] | max response [5] 1.81% | Potency [6] | Potency [7] | Potency [8] | Potency [9] | Potency [10]

COc1cc(CCC(C)=O)ccc1O
inactive: Potency [1] | Potency [2] | Potency [3] | outcome [4] | max response [5] -0.231% | Potency [6] | Potency [7] | Potency [8] | Potency [9]
